Source: PubChem
D3 antag – blocks the human D3 dopamine receptor; P35462; D3R cells, DiscoveRx beta-arrestin luminescence, antagonist mode; hits give low values; max response, negative = inhibition, %; 2.5% of 360,000 active; in the data active = max response below about -50%; inconclusive = no clear call, values can overlap the other calls; note: % is set by controls: 0 for no effect and ±100 for the full control effect
Target sequence (P35462 whole entry, looked up): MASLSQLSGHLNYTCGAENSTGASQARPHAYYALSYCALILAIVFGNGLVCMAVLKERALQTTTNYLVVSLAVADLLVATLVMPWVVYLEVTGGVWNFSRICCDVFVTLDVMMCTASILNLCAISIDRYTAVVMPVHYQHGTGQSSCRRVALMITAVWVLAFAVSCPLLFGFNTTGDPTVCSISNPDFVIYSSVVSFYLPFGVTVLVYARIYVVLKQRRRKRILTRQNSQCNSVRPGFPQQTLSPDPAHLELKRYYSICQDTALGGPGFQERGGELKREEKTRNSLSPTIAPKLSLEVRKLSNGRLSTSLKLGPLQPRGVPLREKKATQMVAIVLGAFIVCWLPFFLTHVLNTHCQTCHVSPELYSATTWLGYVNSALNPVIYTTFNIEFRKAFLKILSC
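Cells expressing the human receptor were seeded at 1500 cells/well, incubated overnight at 37 degrees C in 5% CO2, then exposed to library compounds with dopamine controls for 90 minutes at 37 degrees C before luminescent detection.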
D1 antag – human D1 dopamine receptor antagonism | 3.2% of 360,000 active | P21728 | activity change, negative = inhibition, % at 10 µM | HEK293 TREx D1 cells, calcium flux, dopamine EC80; hits give low values; in the data active = activity change below about -30%; note: % is set by controls: 0 for no effect and ±100 for the full control effect
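Inducible Hek293 Trex D1 cells (tetracycline, overnight, 30 C). Calcium dye 30–90 min RT. Antagonist mode: EC80 dopamine added after 180 s compound read.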
D1 agonist – activates the human D1 dopamine receptor. activation, % at 2 µM. P21728. AID 504660. 1% of 360,000 active. HEK293 T-REx D1 cells, calcium flux, agonist mode; in the data active = activation above about 30%; note: 0% is about no effect
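Tetracycline-induced HEK293 TREx D1 cells, force-coupled to calcium signalling, were dye-loaded with a no-wash calcium kit. Compound was pin-added after a 10 s baseline. Fluorescence was read kinetically at 1 cycle/s for 180 s, with calcium rises flagged as agonism.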
D1 potentiator – human D1 dopamine receptor positive modulation. HEK293 TREx D1 cells, calcium flux, dopamine EC20 potentiation. potentiation, % at 10 µM. 0.036% of 360,000 active; in the data active = potentiation above about 30%; note: 0% is about no effect
D3 ag – D3 dopamine receptor (human) agonism; P35462; D3R DiscoveRx beta-arrestin cells, luminescence, 90 min; max activation, %; 0.58% of 410,000 active; AID 652048; in the data active = max activation above about 30%; note: 0% is about no effect
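Cells at 1500/well, incubated overnight, then treated with pinned compounds (dopamine as control) for 90 min at 37 degrees C. DiscoveRx reagent added for 30 - 60 minutes at room temperature; luminescence read.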
* = called active by the depositor; ? = inconclusive; . = not tested or not shown. Sampled rows, rich in hits. Any-hit rate of the full collection: about 6%.

SMILES	D3 antag	D1 antag	D1 agonist	D1 potentiator	D3 ag
CCOc1ccc2nc(NC(=O)c3nc(SCc4ccccc4F)ncc3Cl)sc2c1	.	-11	4	1	7
O=C(Nc1cc(Cl)ccc1-n1cncn1)c1cncc(Br)c1	-5	-45*	-2	-10	-8
N#Cc1c(SCc2ccccc2)sc(C(=O)c2ccccc2)c1N	-9	-49*	-1	-6	-1
FC(F)(F)Oc1ccccc1C(c1nnnn1Cc1ccccc1)N1CCN(C/C=C/c2ccccc2)CC1 (configuration not stated)	-66*	.	.	.	-20
Cc1nn(-c2ccccc2)c(Cl)c1/C=N/NC(N)=O	-5	-32*	2	2	4
CC(NC(=O)C1CCN(S(=O)(=O)c2ccc3c(c2)oc(=O)n3C)CC1)c1ccccc1 (configuration not stated)	.	2	-1	-2	-4
O=C(O)CC1S/C(=N/N=C/c2ccc(-c3ccc(Cl)c([N+](=O)[O-])c3)o2)NC1=O (configuration not stated)	-3	1	1	4	-9
C(=C\c1ccccc1)/CN1CCN(C(c2cccc3ccccc23)c2nnnn2-c2ccc3c(c2)OCCO3)CC1 (configuration not stated)	-73*	.	.	.	-10
Cc1cccc(N2CCN(Cc3nnc(-c4ccccc4C)o3)CC2C)c1 (configuration not stated)	.	-3	1	-3	-13
CCN1CCN(Cc2c(O)ccc3oc(C)c(C(=O)Nc4ccc(OC)cc4)c23)CC1	.	-1	5	-2	-7
Cc1[nH]n(-c2ccccc2)c(=O)c1C(C[N+](=O)[O-])c1ccc(F)cc1 (configuration not stated)	-4	6	3	-3	1
O=C(CCC(=O)N1Cc2ccccc2Oc2ncccc21)NCc1ccccc1Cl	.	-1	12	-2	-5
CC(C)(C)NC(=O)c1ccc2c(c1)N(CC(=O)NC1CCCC1)C(=O)C(C)(C)O2	-27	-7	1	-6	-17
COc1ccc(NC(=O)c2sc3nc(C)c(C(=O)Nc4ccc(C)cc4C)c(-c4ccc(Cl)cc4)c3c2N)cc1	.	-3	0	0	17
COc1ccc(C(=O)c2sc3nc(-c4ccc(F)cc4)ccc3c2N)cc1	.	-13	17	-2	0
CCCCn1c(N)c(N(CCOC)C(=O)Cn2c(=O)oc3ccccc32)c(=O)[nH]c1=O	-5	0	0	-4	95*
COc1ccccc1NC(=O)C1=C(C)Nc2nc(SCc3ccccc3)nn2C1c1cccnc1 (configuration not stated)	.	4	-3	0	-7
Cc1cccc(-n2ccnc2SCC(=O)Nc2cccc3ccccc23)c1	.	1	0	-4	0
COc1cccc(OCc2cc(C(=O)N3CCNC(=O)C3Cc3ccccc3)no2)c1 (configuration not stated)	2	-10	9	0	9
CCCCN1C2CCCC1CC(NC(=O)c1cccc(Cl)c1)C2 (configuration not stated)	-1	-35*	1	-3	-19
CS(=O)(=O)c1ccc(-n2nnc3ccccc32)c([N+](=O)[O-])c1	?	-29	1	-2	-11
CCc1cc2c(=O)c(-c3nc(C)cs3)coc2cc1OC(C)C(=O)NCCO (configuration not stated)	10	-33*	0	-2	1
O=C(/C=C/c1ccc(F)cc1)N1CCN(Cc2ccccc2)CC1	-69*	.	.	.	-20
O=[N+]([O-])c1ccc(COc2ccc(CN3CCCC3)cc2)cc1	-21	.	.	.	0
Cc1ccc(Cl)c(OCCCCN(C)Cc2ccccc2)c1	-90*	-29	3	-12	-63
SMILES	D3 antag	D1 antag	D1 agonist	D1 potentiator	D3 ag
O=C(O)COc1ccccc1/C=N/NC(=O)CNC(=O)c1ccco1	-6	-58*	2	-3	-3
COc1cccc(CNC(=O)C2CCN(c3ncnc4c3nc3n4CCCCC3)CC2)c1	11	5	0	-3	7
Cc1cccc(C)c1OCc1nc2c3cnn(-c4ccccc4F)c3ncn2n1	.	-16	3	0	-2
N#C/C(=N\Nc1ccc(Cl)c(Cl)c1)C(=O)C1CC1	21	-44*	23	-5	13
CCc1ccc2c(CN3CCN(S(=O)(=O)c4cccs4)CC3)cc(=O)oc2c1	-75*	12	6	-4	-6
O=C1c2ccccc2C(=O)C1c1ccc(O)cc1	10	-20	1	-2	7
Cc1cc(C)cc(C(=O)N(CCc2ccccc2)C2CC3CCC(C2)N3C)c1 (configuration not stated)	-6	-31*	9	-1	-11
